These results are taken from PubChem BioAssay AID868 (SRMLSC, 2007).

In all, about 190,000 compounds went through this assay and about 3,500 (1.8%) were called active. The sample as a whole holds a higher share of actives than the screen did. A number with no mark means an inactive call.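 Rule for the calls: active = inhibition above a set limit, 3 SD over mean compound inhibition (cut at about 8.4% in these data); inactive = the rest.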

This experiment in a line: inhibitors of the yeast RAM network, primary screen, dse1pr::URA3 reporter, 5-FOA selection (AID 868).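 Note: 0% = DMSO-only wells with no growth and 100% = 10 µM 1-NA-PP1 full growth; inhibition rescues growth on 5-FOA so higher OD means more RAM inhibition.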 The note with it: S. cerevisiae dse1pr::URA3 reporter, 5-FOA growth OD615, 2 d; at 50 µM; stronger effect = higher value; analog-sensitive cbk1-as2 kinase mutant strain.
As to `O=C(O)C1CCCN(S(=O)(=O)c2cccc3cccnc23)C1` (stereo not given), the inhibition is 2.19%. The figure for `COc1cccc(C(=O)Nc2cc3c(cc2Br)OCCCO3)c1` is 1.75%; for `c1ccc(CSc2nnc(-c3ccco3)c(-c3ccco3)n2)cc1` it is 0.53%; for `O=C(CN1C(=O)CC(c2ccccc2)=Nc2ccccc21)NC1CCCCC1` it is 0.45%.

Consider `COC(=O)c1nc(NC(=O)c2ccc(C(C)(C)C)cc2)n[nH]1`, for which the inhibition is -0.27%. The figure for `COc1cc(/C=C(\C#N)C(=O)Nc2ccc3ccccc3c2)c([N+](=O)[O-])cc1OC` is -0.51%. With `COc1ccc(-c2noc(CN(C)S(=O)(=O)c3ccc(C)cc3)n2)cc1`, the inhibition was 9.12% (active).

For the compound `O=C(O)/C=C/C(=O)NNc1ccc([N+](=O)[O-])cc1`, the inhibition is 0.13%.

Turning to `C=CCn1c(SCn2nnc3ccccc3c2=O)nnc1-c1ccc(Cl)cc1`, the inhibition was 1.52%.

Consider `COc1cc(/C=N/O)cc(Br)c1OCc1cccc(Cl)c1`, for which the inhibition was 9.47% (active). On to `OCC(CO)(CO)NCc1ccc(-c2ccccc2)cc1`, for which the inhibition is 1.38%.

As for `COc1cccc(NC(=S)NCc2ccco2)c1`, the inhibition is -0.52%. The figure for `COc1ccc(S(=O)(=O)NC(C)C(=O)Nc2cccc([N+](=O)[O-])c2)cc1` (stereo not given) is 0.38%; for `O=C(Nc1ccnc(-c2ccncc2)n1)c1cccs1` it is -0.85%. The figure for `CCCCc1nc(NCCN)c(C#N)c2c1CSC(C)(C)C2` is 1.35%; for `Cc1ccc(NC(=O)COc2ccc(-n3ccnc3)cc2)cc1Cl` it is 19.6% (active).

Consider `CC1CC(C)(C)NC(=S)N1CCC(=O)N1CCN(Cc2ccccc2)CC1` (stereo not given), for which the inhibition is -0.49%. Consider `CN(C)S(=O)(=O)c1cccc(NC(=O)COC(=O)c2cc(=O)[nH]c(=O)[nH]2)c1`, for which the inhibition is 0.97%. The figure for `NS(=O)(=O)c1ccc(NC(=S)NC(=O)c2cccc(Br)c2)cc1` is 15.5% (active); for `CCCCCOc1ccc(CSC2=NCCN2)cc1[N+](=O)[O-]` it is -0.98%; for `Cc1cccc(Oc2c([N+](=O)[O-])c(=O)n(C)c3ccccc23)c1` it is 2.19%. The figure for `CN(C)/C=C/C(=O)c1cnc2sccn2c1=O` is 3.34%.

For `COc1cccc(CNn2cn[nH]c2=S)c1OCc1ccccc1`, the inhibition was 1.01%.

Take `CCN(C(=O)COC(=O)/C=C/c1nc2ccccc2s1)C1CCS(=O)(=O)C1` (stereo not given): the inhibition is 2.32%. `CN1/C(=C\C(=O)c2cccnc2Cl)C(C)(C)c2ccccc21`: the inhibition was 0.13%. The figure for `O=C1Oc2ccccc2C(=O)/C1=C/c1ccccc1O` is 0.25%. The figure for `Cn1c(=O)c2c(ncn2CC(=O)N/N=C/c2cn[nH]c2-c2ccc(F)cc2)n(C)c1=O` is 1.49%; for `Cc1ccc2[nH]cc(CCCN3C(=O)c4ccccc4C3=O)c2c1` it is 8.46% (active); for `CC(C)c1cc(NCc2ccccn2)n2c(nc3ccccc32)c1C#N` it is -0.26%.

On to `CCOC(=O)c1c(NC(=O)CNC2CCCc3ccccc32)sc(C(N)=O)c1C` (stereo not given), for which the inhibition was 3.87%.

Turning to `COc1ccc(/C=C/C(=O)c2ccc(OC)cc2O)cc1`, the inhibition was 8.82% (active). The figure for `N/C(=N\OC(=O)Cc1ccc([N+](=O)[O-])cc1)c1ccccn1` is 1.23%.

Turning to `Cc1ccc(N=Cc2c(O)cc(C)oc2=O)c(C)c1`, the inhibition is 0.38%. On to `Cc1cc(C)cc(NS(=O)(=O)c2ccc(Oc3ncc(C(F)(F)F)cc3Cl)cc2)c1`, for which the inhibition is 10.7% (active).

In the case of `CC(C(=O)NC1CCCC1)N(c1ccc(Oc2ccccc2)cc1)S(C)(=O)=O` (stereo not given), the inhibition was -0.13%. Turning to `COc1cccc(/C=N/NC(=O)CNC(=O)c2ccc(S(=O)(=O)N3CCOCC3)cc2)c1OC`, the inhibition was 1.56%. The figure for `CC1CCN(C(=S)c2cccc([N+](=O)[O-])c2)CC1` is -0.74%; for `COc1ccc(-c2nc(-c3ccccc3)no2)c(OC)c1` it is -0.68%; for `COc1ccc(C(=O)Nc2ccc(S(=O)(=O)NC(C)C)cc2)cc1` it is 1.59%. Consider `CC(=O)c1cccc(-n2nnnc2SCC(=O)NNC(=O)C2CCCCC2)c1`, for which the inhibition is 3.03%. The figure for `O=C(CCC1CCCN(Cc2ccc(O)c(Cl)c2)C1)NCc1ccccc1F` (stereo not given) is 1.23%. The figure for `COC(=O)N/N=C/c1ccc(/C=N/NC(=O)OC)cc1` is 1.05%. For the compound `N/C(=N\OC(=O)COc1ccc([N+](=O)[O-])cc1)c1ccc(Br)cc1`, the inhibition is 2.29%.

As for `Cc1ccc(C(=O)N/C(=C\c2ccco2)C(=O)N2CCSCC2)cc1C`, the inhibition is -0.85%. The figure for `COC(=O)c1sc(NC(=O)c2csc3c2CCCC3)nc1C` is 3.89%; for `Cc1ccc(C(=O)NCCNS(=O)(=O)c2ccccc2)cc1` it is 0.27%.

As for `COc1ccc(/C=C/C(=O)c2cc(Br)ccc(=O)c2O)cc1`, the inhibition is 1.75%. The figure for `N#Cc1ccc(-c2ccc(F)cc2)nc1Sc1ccccc1` is 9.92% (active). In the case of `CCc1nc(Nc2ccc3nccnc3c2)c2oc3ccccc3c2n1`, the inhibition is 12.5% (active). The figure for `CCOC(=O)c1sc2nc(CSc3ccccc3)[nH]c(=O)c2c1C` is 2.26%. The figure for `COCCNC(=S)N1CCC(NC(=O)C23CC4CC(CC(C4)C2)C3)CC1` is -0.25%; for `COc1ccc(/C=C2\SC(=S)N(CC(=O)NNC(=O)c3ccncc3)C2=O)cc1` it is 4.19%; for `O=c1c(Cl)c(NCc2ccc(F)cc2Cl)cnn1C12CC3CC(CC(C3)C1)C2` it is 6.9%. The figure for `CN(C)S(=O)(=O)c1ccc(NC(=O)COC(=O)c2n[nH]c3ccccc23)cc1` is 5.03%; for `Cc1cccn2c(CN(C)C3CCCc4ccccc43)c(C(=O)N3CCOCC3)nc12` (stereo not given) it is 1.88%; for `COCCN(C(=O)C(C)C)c1nnc(-c2ccc(C(C)(C)C)cc2)s1` it is 19.7% (active). For the compound `CSc1nc2c(c(=O)[nH]1)C(c1cccc(Cl)c1Cl)CC(=O)N2` (stereo not given), the inhibition was 5.93%.

Turning to `Cc1cc(C)n2nc(C(=O)N(C)C(c3ccccc3)c3ccccc3)nc2n1`, the inhibition is 2.14%.

As for `CCc1ccc(-n2c(=S)sc3c(=O)n(-c4ccccc4OC)c(=S)[nH]c32)cc1`, the inhibition was 5.97%. Take `CC(Sc1nnnn1C)C(=O)NC(=O)NC1CCCCC1` (stereo not given): the inhibition is 0.61%. On to `CCOc1c(Cl)cc(/C=N/O)cc1OC`, for which the inhibition is 2.16%. The figure for `Cc1ccn(CC(=O)N2N=C(C(F)F)CC2(O)C(F)F)n1` (stereo not given) is 0.78%; for `NS(=O)(=O)c1cccc(NC(=O)CSc2nc3ccccc3n2-c2ccccc2)c1` it is 6.21%; for `COc1cccc(CC2(CO)CCCN(CC3=Cc4cc(OC)ccc4OC3)C2)c1` (stereo not given) it is 0.13%. For `COCCNC(=O)C(c1ccc(O)cc1)N(C(=O)CCC(=O)Nc1nccs1)c1ccc(C)cc1` (stereo not given), the inhibition is 0.98%. The figure for `CCCCNC(=O)CSc1nc2ccc(NC(=O)CSc3nnc(COc4ccccc4C)n3C)cc2s1` is 6.51%; for `O=C(NCCc1ccco1)c1nn(Cc2ccccc2)c(=O)c2ccccc12` it is 11.2% (active); for `CCOc1ccc(-n2c(O)c(/C=N/Nc3nc(C)cc(C)n3)c3ccccc3c2=O)cc1` it is 3.13%. Regarding `COc1ccc(/C=C2/C(=O)OCc3cc(OC)c(OC)cc32)c(OC)c1`, the inhibition was 7.31%. The figure for `Cc1cc(/C=C2/SC(=O)N(CC(=O)OC(C)C)C2=O)c(C)n1C` is 4.99%; for `O=C(O)c1n[nH]nc1-c1ccccc1` it is 0.27%; for `Cc1cc(C)c(C2C3=C(Nc4c2c(C)nn4-c2ccccn2)c2ccccc2C3=O)c(C)c1` (stereo not given) it is 9.18% (active). The figure for `COc1ccc(NC(=O)COC(=O)c2ccc(NS(=O)(=O)/C=C/c3ccccc3)cc2)cc1` is 4.45%; for `COc1cc(OC)cc(-c2nc3nc(C)c(CCC(=O)NCc4ccco4)c(C)n3n2)c1` it is 5.8%.

As for `COc1cccc(C(=O)Nc2ccc(N3CCCC3)cc2)c1`, the inhibition was 1.61%. With `COc1ccccc1CNC(=O)CCn1c(=O)sc2ccccc21`, the inhibition is 8.77% (active).

As to `CCc1ccccc1NC(=S)N(CCN1CCCCCC1)Cc1ccco1`, the inhibition was -0.63%. As for `CCCCOc1ccc(C(=O)NCc2ccco2)cc1`, the inhibition was 0.66%. The figure for `CCOC(=O)CC(=O)CSc1nc(-c2ccccc2)cc(-c2ccc(Cl)cc2)c1C#N` is 13.1% (active). In the case of `COc1ccc(NC(=O)CN(C)S(=O)(=O)c2ccccc2)cc1OC`, the inhibition was 0.34%. Take `COC(=O)CCSc1nccn1Cc1ccccc1`: the inhibition is 3.09%. In the case of `CCc1nnc(NS(=O)(=O)c2ccc(NC(=S)NC(=O)c3cccs3)cc2)s1`, the inhibition is 4.73%. The figure for `O=C(O)CSc1nccc2ccccc12` is 0.52%; for `N/C(=N\OC(=O)CCCC(=O)O)c1ncc(C(F)(F)F)cc1Cl` it is 1.61%. Turning to `Cc1cccc(N2C(=O)c3cccnc3C2=O)c1`, the inhibition is 0.23%. The figure for `COc1ccnc(Oc2ccccc2)n1` is 2.23%; for `Cc1ccc(C(=O)/C=C/Nc2ccc(S(=O)(=O)Nc3onc(C)c3C)cc2)cc1` it is 11% (active); for `COC(=O)[C@H](C)[C@H]1C[C@]1(C)[C@H](NC(=O)OCc1ccccc1)c1ccccc1` it is 8.31%.

For `COc1cc(/C=C/C(=O)O)cc(S(=O)(=O)Nc2ccccc2SC)c1OC`, the inhibition is 5.01%. For the compound `Cc1ccccc1CSCCNC(=O)c1ccc(N(C)S(=O)(=O)c2ccccc2)cc1`, the inhibition is 14.2% (active).

One may read the inhibition as the change of the read-out against control, counted positive when it falls.
